FadD28 binding = blocks FadD28 binding to the bisubstrate probe; actives 0.22% (n = 360,000); fluorescence polarization; inhibition, % at 12.5 µM; AID 588549; in the data active = inhibition above about 8.5%, passing the limit was not always enough
Mtb hypoxia inh = inhibitors of hypoxia-regulated fluorescent reporter in Mycobacterium tuberculosis | fluorescence inhibition, % (concentration not given with the values) | actives 0.1% (n = 300,000) | M. tuberculosis hypoxia-regulated fluorescent reporter, fluorescence; in the data active = fluorescence inhibition mostly above about 23%, no sharp cut-off; inactive = mostly below about 17%
Mtb BioA inh = blocks M. tuberculosis BioA enzyme activity. inhibition, % at 9.99 µM. AID 602481. purified M. tuberculosis BioA enzyme, plate reader. actives 0.096% (n = 360,000); in the data active = inhibition above about 40%
Mtb FBA inh = Mtb fructose-bisphosphate aldolase inhibition | P9WQA3 | purified M. tuberculosis FBA, fluorescence read-out | inhibition, % at 1 µM | actives 2.3% (n = 360,000);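 note: 0% = vehicle and 100% = reference inhibitor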
Target sequence (P9WQA3 whole entry, looked up): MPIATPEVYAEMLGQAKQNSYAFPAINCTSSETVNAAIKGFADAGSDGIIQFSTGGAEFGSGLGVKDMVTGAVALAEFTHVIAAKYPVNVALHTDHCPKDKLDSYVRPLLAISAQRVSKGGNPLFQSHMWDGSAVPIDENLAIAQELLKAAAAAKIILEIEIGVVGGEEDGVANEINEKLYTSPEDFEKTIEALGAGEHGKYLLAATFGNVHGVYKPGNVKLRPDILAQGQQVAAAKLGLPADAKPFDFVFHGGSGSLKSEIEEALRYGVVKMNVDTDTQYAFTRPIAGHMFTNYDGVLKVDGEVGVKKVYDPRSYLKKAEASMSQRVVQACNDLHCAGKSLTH
GDH-TPI counter-1 = inhibits GDH-TPI coupling enzymes, artifact for Mtb FBA screen | AID 588335 | actives 1.2% (n = 360,000) | GDH-TPI coupled enzyme counterscreen, NADH absorbance | inhibition, % at 4.8 µM; in the data active = inhibition above about 30%;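 note: 0% = DMSO wells and 100% = wells lacking the enzyme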
Mtb FBA confirm = confirmation of M. tuberculosis fructose-bisphosphate aldolase inhibitors | shares compounds with Mtb FBA inh | purified M. tuberculosis FBA, fluorescence read-out | inhibition, % at 1 µM | actives 78% (n = 5,600) | AID 651616;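 note: 0% = vehicle wells and 100% = reference inhibitor wells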
GDH-TPI counter-2 = inhibits GDH-TPI coupling enzymes, flagging Mtb FBA hits | inhibition, % at 1 µM | actives 81% (n = 5,600) | AID 652141 | shares compounds with Mtb FBA inh | GDH-TPI coupled enzyme counterscreen, fluorescence; in the data active = inhibition above about 10%
An asterisk follows results filed as active; / = not tested or not shown; + = active, no number. Only some compounds are listed: those with a hit (about 2.9% of all), similar ones and a draw of the others. Cut-off read from the data, not from the text of the source, unless noted: active = inhibition above about 27%; inactive = the rest.

SMILES | FadD28 binding | Mtb hypoxia inh | Mtb BioA inh | Mtb FBA inh | GDH-TPI counter-1 | Mtb FBA confirm | GDH-TPI counter-2
CCCN1CCN(CCCNC(=O)c2cc3c(s2)-c2c(C)cccc2OC3)CC1 | -5.7 | 11.7 | 0.9 | + | 20.7 | / | /
CCN(CC)c1ccc(C=NNc2nc(C)cc(C)n2)cc1 | / | 12.4 | / | / | / | / | /
COc1ccc(NC(=O)N(C)C[C@@H]2OCCCC[C@H](C)Oc3ccc(NC(=O)c4ccncc4)cc3C(=O)N([C@@H](C)CO)C[C@H]2C)cc1 | / | / | -7.4 | / | / | / | /
CCC1(c2ccccc2)NC(=O)N(CC(=O)Nc2ccc3c(c2)OCO3)C1=O (stereo not drawn) | -5.8 | 1.0 | -9.4 | -2.1 | -4.3 | / | /
CCCS(=O)(=O)NCCc1csc(-c2ccc(OC)c(OC)c2)n1 | 0.6 | -2.1 | 15.0 | 34.7* | 5.0 | 92.5* | 77.6*
CCOC(=O)N1CCN(C(=O)c2cn(C)c(=O)c3c2c2ccccc2n3C)CC1 | -0.1 | -6.8 | 2.7 | 40.5* | 15.6 | 128.4* | 107.5*
CCN(CC)CCCN(Cc1cc2cc3c(cc2[nH]c1=O)OCO3)C(=S)NCc1ccco1 | -2.0 | 6.2 | / | 23.7 | 11.7 | / | /
O=C(COc1ccc2c(c1)oc(=O)c1ccccc12)NCC1CCC(C(=O)O)CC1 (stereo not drawn) | -3.5 | / | 0.3 | 33.9* | 18.6 | 89.9* | 53.9*
Cc1nn(-c2ccccc2)nc1C(=O)OCC(=O)N1CCC(C)CC1 | 0.0 | 5.3 | -0.3 | 28.4* | -1.4 | 94.0* | 76.5*
COc1ccc(CCn2c(N)c(C#N)c3nc4ccccc4nc32)cc1OC | -0.3 | / | -2.2 | 16.0 | 9.8 | / | /
CO[C@@H]1CN(C)C(=O)c2cc(NC(=O)C3CCOCC3)ccc2OC[C@H](C)N(CC2CC2)C[C@@H]1C | / | / | 0.9 | / | / | / | /
Cc1ccc(/C=N/NC(=O)c2nnn(-c3nonc3N)c2CN(C)C)s1 | -1.6 | / | 0.3 | 7.1 | 23.7 | / | /
Nc1c(-c2ccccc2)n[nH]c1-c1ccccc1 | -3.2 | 4.9 | 0.1 | 39.6* | 2.1 | 71.5* | 50.4*
O=C1OCC2=C1C(c1ccc(F)cc1)c1cc3c(cc1N2)OCCO3 (stereo not drawn) | -1.6 | 7.1 | / | 73.9* | 36.6* | + | 137.4*
COc1ccccc1/C=C/C=NNC(=O)c1cnccn1 | / | -0.6 | / | / | / | / | /
CCCN1C(=O)c2ccccc2NC1c1cc(OC)c(OC)c(OC)c1 (stereo not drawn) | -3.9 | / | -1.0 | 71.0* | 1.9 | 136.5* | 113.8*
COCCn1cc(C(=O)NCc2ccco2)c2c3ccccc3n(C)c2c1=O | -0.1 | 9.6 | / | 90.9* | 14.2 | + | +
COc1ccc(-c2c(C)oc3c(CN4CCCC(C)C4)c(O)ccc3c2=O)cc1OC (stereo not drawn) | -0.6 | 8.6 | 2.5 | 38.5* | 18.2 | -0.1 | -2.1
COc1cccc(C2CN(c3ccc(F)cc3F)N=C2c2cccs2)c1OC (stereo not drawn) | -4.9 | 3.8 | -0.7 | 85.6* | 4.6 | 168.5* | 120.5*
CC(NC(=O)C1CCCN(S(=O)(=O)c2cccc3nonc23)C1)c1ccccc1 (stereo not drawn) | -1.2 | 4.6 | / | 1.3 | 17.5 | / | /
O=C(C[C@@H]1C[C@H]2c3cc(NS(=O)(=O)c4ccccc4)ccc3O[C@H]2[C@H](CO)O1)NC1CCCCC1 | / | / | -0.6 | / | / | / | /
O=C(CCN1CCCCC1)NCC[C@@H]1CC[C@H](NC(=O)C2CCC2)[C@@H](CO)O1 | / | / | 4.2 | / | / | / | /
CCOc1c2ccccc2nn1CCOC | -0.7 | 5.8 | 0.6 | 9.5 | 4.4 | / | /
COc1ccc(/C=C2\SC(=O)N(CCC(=O)N(C)C3CCS(=O)(=O)C3)C2=O)cc1 (stereo not drawn) | -2.6 | -2.2 | 0.1 | -3.7 | 4.3 | / | /
Cc1noc(C)c1NC(=O)N(C)C[C@H]1Oc2ncc(C#CC3CC3)cc2C(=O)N([C@H](C)CO)C[C@H]1C | / | / | 0.5 | / | / | / | /
CC(C)C(=O)Nc1cccc(-c2nc3ncccc3o2)c1 | -1.3 | 4.4 | 4.5 | 34.8* | 6.6 | 158.3* | 125.4*
Cc1ccc2[nH]c3c(NCCCN4CCCC4=O)ncnc3c2c1 | 2.1 | 11.4 | / | 38.9* | 5.7 | 25.7 | 27.0*
Cc1ccc(C2NC(=O)NC3=C2CCc2ccccc23)cc1 (stereo not drawn) | -6.4 | 7.0 | / | 34.6* | 5.3 | 61.2* | 55.1*
CCOP(=S)(OCC)Oc1ccc2c(C)c(Cl)c(=O)oc2c1 | -3.8 | -7.9 | 0.0 | 8.6 | 9.7 | / | /
